About 22,000 (6.9%) of roughly 320,000 compounds were called active. About 27% were inconclusive and are not listed. The list comes from a sample in which actives are over-represented; it also holds similar structures and randomly drawn compounds. A number with no mark means an inactive call. Calls come from the whole dose curve; as a rule, active = well fitted inhibition curve with a large enough effect; inconclusive = small, poorly fitted or top-dose-only effect, or another doubt; inactive = no such curve, though single readings can be large or run the other way.
% is set by controls: 0 for no effect and ±100 for the full control effect; potency is the fitted concentration of half-maximal effect.

The nature of this test: Primary qHTS for delayed death inhibitors of the malarial parasite plastid, 96 hour incubation. As to conditions: P. falciparum luciferase reporter growth; series mostly up to 28.7 µM; activity change, negative = inhibition: at the top concentration. Put shortly: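 Luminescence readout: decreased luciferase signal marks inhibited growth of reporter-expressing P. falciparum in infected red cells (2% hematocrit, 0.05% parasitemia final), exposed to compound two generations (96 h, 37 C, 5% CO2).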
Take `Cc1cc(-n2cnc(-c3cn(C)nc3C)n2)no1`: the “activity change, negative = inhibition” value was 48.3%.
For the compound `COc1ccc(-c2cc(C(=O)N(C)CC(=O)Nc3ccccc3Cl)c3ccccc3n2)cc1OC`, the Potency is 9.28 µM (active).
As for `CCCCn1c(N)c(N(CCOC)C(=O)c2oc3ccc(OC)cc3c2C)c(=O)[nH]c1=O`, the “activity change, negative = inhibition” value is 0.114%.
Consider `CCC(C)n1[nH]c(=O)c2c(C)cc(C)nc21` (stereo unspecified), for which the “activity change, negative = inhibition” value was 4.88%.
Consider `CN(Cc1ccccc1)C(=O)c1ccc(NC2=NC3CS(=O)(=O)CC3S2)cc1` (stereo unspecified), for which the “activity change, negative = inhibition” value is 5.53%.
With `Fc1cnc(N2CCOCC2)nc1NCc1ccccc1`, the Potency is 2.94 µM (active).
`O=C(Nc1nnc(C2=COCCO2)o1)c1ccc([N+](=O)[O-])s1`: the Potency was 11.7 µM (active).
`CCN1C(=S)N[C@@H](c2cccc(C(F)(F)F)c2)C(C(=O)OC)=C1C`: the “activity change, negative = inhibition” value is 76.3%.
Still for that read-out and setting: the value for `CC(=O)Cn1cnc2c(cnn2-c2ccccc2)c1=O` was 2.1%; that for `CC(=O)Nc1cccc(C(=O)OCC(=O)Nc2nnc(-c3ccccc3)o2)c1` was -0.187%.
For the compound `COc1ccc(C(=O)c2c(C)c(CCC#N)n3ccccc23)c(OC)c1`, the “activity change, negative = inhibition” value is -23.2%.
The same measure, in the same setting: the result for `O=C(Nc1ccc(OCC(=O)N2CCOCC2)cc1)c1cc(F)c(F)cc1Cl` reads -15.8%; that for `O=C(O/N=C(/c1ccccc1)c1ccncc1)c1ccccc1[N+](=O)[O-]`, 8.43%.
Take `CC(NC(=O)CCCC1CCCCC1)c1ccc(S(N)(=O)=O)cc1` (stereo unspecified): the “activity change, negative = inhibition” value was -2.5%.
Same read-out and setting: the result for `O=C(Nc1cccc([N+](=O)[O-])c1)Nn1cnnc1` reads -1.29%; that for `CN(C)CCn1c2c(c(SCC(=O)NCc3ccccc3)nc1=O)CCC2`, 7.34%.
Regarding `O=C(CSc1ncn[nH]1)Nc1nc(-c2cccc([N+](=O)[O-])c2)cs1`, the “activity change, negative = inhibition” value is 7.32%.
On the same count and under the same terms, the result for `CCC(C)N(C(=O)CSc1ncnc2c1cnn2-c1ccccc1)C1CCS(=O)(=O)C1` (stereo unspecified) reads -29.2%; that for `O=C(Nc1ccccc1N1CCOCC1)c1ccncc1`, 0.269%; that for `COCCNC(=O)c1ccc(Cn2c(SCC(=O)NCC3CCCO3)nc3ccc(Br)cc3c2=O)cc1` (stereo unspecified), -0.164%.
Still for that read-out and setting: the value for `CCOC(=O)c1c(N)sc2c1CCCC2=O` was 21.3%; that for `CN1CCN(C(=O)C2=C[C@H](c3ccc4c(c3)OCO4)C[C@H](OCc3ccc(CO)cc3)O2)CC1` was -0.234%; that for `Cc1cccc(C(=O)NCc2nnc(SC(C)C(=O)Nc3nnc(C)s3)n2C)c1` (stereo unspecified) was 137%.
Still for that read-out and setting: the value for `Cc1cc(C(=O)N/N=C\C(Br)=C\c2ccccc2)c(C)o1` was 11.7%.
Regarding `Nc1nnnn1/N=C/c1cccs1`, the Potency was 1.85 µM (active).
For the compound `Cc1cccn2c(=O)c3cc(C(=O)NCC4CCCO4)c(=N)n(Cc4ccc(F)cc4)c3nc12` (stereo unspecified), the Potency was 9.28 µM (active).
On to `CCOc1ccc(-c2nc(C)sc2CC(=O)O)cc1`, for which the “activity change, negative = inhibition” value was -1.13%.
`NS(=O)(=O)c1ccc(CCNS(=O)(=O)c2cccc3cccnc23)cc1`: the Potency was 1.17 µM (active).
Turning to `O=C(Nc1cccn(Cc2ccccc2Cl)c1=O)NC1CCCCC1`, the “activity change, negative = inhibition” value is 9.52%.
The same measure, in the same setting: the result for `COCCNc1ncnc2c1nc1n2CCCC1` reads 16.5%; that for `Cc1cnc(C(=O)Oc2cccc(Cl)c2Cl)cn1`, 34.7%; that for `Cc1ccc2[nH]cc(CCNC(=O)C3CCCCC3)c2c1`, 290%.
Regarding `C/C(=N\Nc1ccc(S(N)(=O)=O)cc1[N+](=O)[O-])c1cccs1`, the “activity change, negative = inhibition” value is 7.59%.
On the same count and under the same terms, the value for `COc1cccc(C(=O)Nc2ccc(N3CCN(C(=O)c4ccco4)CC3)cc2)c1` was 15.5%; that for `c1nnc2c3c4c(sc3ncn12)CCC4` was -4.03%; that for `CCn1ccnc1CNC(=O)CC1C(=O)NCCN1CCCc1ccccc1` (stereo unspecified) was 1.79%.
The same measure, in the same setting: the value for `CN1CCN(c2ccc(CNS(=O)(=O)c3cccc(F)c3)cc2)CC1` was 22.5%; that for `Cc1nnc(SCC(=O)N/N=C/c2cn(-c3ccccc3)nc2-c2ccc(F)cc2)n1-c1ccccc1` was 0%; that for `O=CN1CCN(C(=O)c2ccc3c(c2)OCO3)CC1` was -14%.
As for `CCOc1ccc(S(=O)(=O)N2CCN(C(=S)NCC3CCCO3)CC2)cc1` (stereo unspecified), the Potency was 2.94 µM (active).
Still for that read-out and setting: the value for `Cc1ccc(CNC(=O)CCS(=O)(=O)c2ccc3c(c2)CC(C)N3C(=O)C2CC2)o1` (stereo unspecified) was 11.7 µM (active).
As for `O=C1c2ccccc2C(O)N1Cc1ccccc1Cl` (stereo unspecified), the “activity change, negative = inhibition” value was 59.3%.
Turning to `C=CCn1c(SCC(=O)c2ccc(Br)cc2)nnc1C(C)NC(=O)Cc1ccc(OC)cc1` (stereo unspecified), the “activity change, negative = inhibition” value was -12.8%.
With `COc1ccc(C(=O)Nc2cc(C)c(NC(=O)c3ccccc3OC)cn2)cc1`, the “activity change, negative = inhibition” value was -9.94%.
Regarding `N#Cc1ccc(/C=C2\CCn3c2nc2cc(C(=O)O)ccc2c3=O)cc1`, the “activity change, negative = inhibition” value is -12.8%.
On the same count and under the same terms, the value for `Cc1cccc(NC(=O)NC(=S)NC(=O)c2ccccc2)c1` was 111%; that for `CC(O)c1nc2c(c(=O)n(C)c(=O)n2C)n1C` (stereo unspecified) was 101%.
On the same count and under the same terms, the value for `CC(C)(C)n1nnnc1C(c1ccccc1F)N1CCN(C(=O)c2ccco2)CC1` (stereo unspecified) was -20.3%; that for `COc1ccc(-c2onc3ccc(C(C)=O)cc23)cc1` was 25.1%.
The same measure, in the same setting: the value for `C=CCc1cccc(/C=N/NC(=O)COc2ccc(-n3cnnn3)cc2)c1O` was -7.84%.
With `Cc1cc(-c2ccc(S(=O)(=O)N3CCN(c4cccc(C(F)(F)F)c4)CC3)s2)on1`, the Potency is 13.1 µM (active).
